The text below walks through data of PubChem BioAssay AID624173 (National Center for Advancing Translational Sciences (NCATS), 2012).

Hit rate of the full screen: of about 410,000 compounds, about 490 (0.12%) were called active. Another 1% or so got no clear call; they are omitted. This is one part of a sample in which actives are shown more often than they occur. Values without a mark were called inactive. The call rests on the fitted dose curve; in most records, active means well fitted inhibition curve with a large enough effect; inconclusive means small, poorly fitted or top-dose-only effect; inactive means flat fitted curve, though single readings scatter.
Potency means the concentration at half of the fitted maximal effect.

For this assay, the target named is pyruvate kinase (Trypanosoma brucei) (UniProt Q57TT1). Put plainly: qHTS of Trypanosoma Brucei Inhibitors. Further: nearly all actives have a fitted effect of over 50% in size. The note with it: TbPYK enzyme, Kinase-Glo Plus ATP luminescence, 45 min; series mostly up to 76.8 µM; activity, negative = inhibition: at the top concentration. The text has this:
Members of the Trypanosomatidae family of parasitic protozoans cause a spectrum of diseases throughout the tropical and subtropical world. Sleeping sickness, caused by two subspecies of Trypanosoma brucei, is endemic to areas of sub-Saharan Africa, while Chagas' disease, a manifestation of Trypanosoma cruzi infection, is prevalent throughout Central and South America. In addition, many species of Leishmania are responsible for a range of cutaneous and visceral diseases, causing ulcers, destructive lesions and kalaazar, a lethal infection of the viscera. These diseases cause severe public health and economic burdens on populations that are often already caught in a tragic cycle of poverty, poor nutrition and disease. Collectively, parasites of the trypanosomatid family infect 30 million people worldwide (~500 million live in endemic areas), and account for ~130K deaths annually. Existing treatments have developed little in the past 50 years, and suffer from toxicity, poor efficacy and resistance; the goal of this project is to develop lead drugs that will be suitable for entry into pre-clinical trials.
Glycolysis in axenically cultured T. cruzi, representing the intracellular pathogenic stage, is also essential for these parasites. {Engel, 1987} This project aims to discover and optimize selective inhibitors of the glycolytic enzyme pyruvate kinase (PYK) from Trypanosoma brucei, the parasite that causes sleeping sickness. […] Trypanosomatid PYKs show significant differences from their human counterparts including only 47-50% sequence identity and different allosteric and activation properties.{Callens, 1992} To this end, a qHTS was done against the MLSMR to discover inhibitors.
NIH Molecular Libraries Probe Production Network [MLPCN]
NIH Chemical Genomics Center [NCGC]
PI Name: Malcolm Walkinshaw, University of Edinburgh
2 uL of TbPYK/substrate buffer (columns 1-3, 5-48) are dispensed into Greiner white solid bottom 1536-well assay plates; column 4 receives only TEA buffer as 0x TbPYK controls. Compounds are then transferred via Kalypsys pin tool equipped with 1536-pin array (10 nL slotted pins, V&P Scientific, San Diego, CA). Following addition of compound, 2 uL of ADP (130 uM final concentration, all columns) is added to initiate the reaction. The plates are then incubated at room temperature for 45 minutes. Kinase-Glo Plus reagent is added (3 uL) and plates incubated for 10 minutes, before being transferred to a ViewLux high-throughput CCD imager (PerkinElmer) wherein single end-point measurements of luminescence are acquired using a clear filter. All reagents are diluted in an assay buffer consisting of 50 mM TEA (pH 7.2), 100 mM KCl, 10 mM MgCl2, 0.05% BSA and 0.01% Tween-20.
All screening operations will be performed on a fully integrated robotic system (Kalypsys, San Diego, CA) containing one RX-130 and two RX-90 anthropomorphic robotic arms (Staeubli, Duncan, SC). Library plates will be screened starting from the lowest and proceeding to the highest concentration. Vehicle-only plates, with DMSO being pin-transferred to columns 5-48, will be inserted uniformly at the beginning and the end of each library in order to monitor and record any shifts in the background, which can be affected by reagent dispensers or loss in enzyme activity over time. Screening data will be corrected, normalized, and concentration-effect relationships will be derived by using publicly-available curve fitting algorithms developed in-house (http://ncgc.nih.gov/pub/openhts).
A general note: qHTS replaces the single test concentration by a dilution series.
`Cc1ccnc(-n2sc3ccccc3c2=O)n1`: the Potency is 20 µM (active). With `NCCCCC(N)C(=O)O` (configuration not stated), the “activity, negative = inhibition” value was -0.921%. On the same count and under the same terms, to `CC(C)CC1C(=O)N2CCCC2C2(O)OC(NC(=O)C3CC4c5cccc6[nH]cc(c56)CC4N(C)C3)(C(C)C)C(=O)N12` (configuration not stated) belongs 1.74%. Consider `c1ccc(N2CC[C@@]3(CCCNC3)C2)nc1`, for which the “activity, negative = inhibition” value was -8.65%. On the same count and under the same terms, with `c1csc(CN2CCCC3(CCNCC3)C2)n1` the figure was -3.6%. Still for that read-out and setting: to `NNc1nnc(Cc2ccncc2)c2ccccc12` belongs 5.32%.

Take `O=c1c(-c2cccs2)nc2cnc(Oc3ccccc3)nc2n1-c1ccccc1`: the “activity, negative = inhibition” value was 6.09%. Same read-out and setting: with `O=P(O)(O)OC[C@H](O)CO` the figure was -9.47%. For `CNC(C)[C@@H](O)c1ccccc1` (some centres not stated), the “activity, negative = inhibition” value is 2.95%. Still for that read-out and setting: to `CCC(C)[C@@H](N)C(=O)O` (some centres not stated) belongs -1.56%. Regarding `O=C(O)[C@@H](S)[C@H](S)C(=O)O`, the “activity, negative = inhibition” value was -28.4%. For `CCCC(=O)O[C@]1(C(=O)COC(=O)CC)CC[C@@H]2[C@@H]3CCC4=CC(=O)CC[C@]4(C)[C@H]3[C@@H](O)C[C@@]21C`, the “activity, negative = inhibition” value was 0%. Same read-out and setting: with `CN1C(=O)C[C@H](c2ccccc2)C1=O` the figure was -4.61%; with `Cc1cc2nc(-c3ccco3)c(Cc3cccc(F)c3)n2c(C)c1Br`, -15.1%; with `CC(=O)Oc1ccc2c3c1OC1C(OC(C)=O)C=CC4[C@@H](C2)N(C)CC[C@]314` (some centres not stated), -3.56% [at 157 µM]. The same measure, in the same setting: to `CCC(C)C(N)C1=NC(C(=O)NC(CC(C)C)C(=O)NC(CCC(=O)O)C(=O)NC(C(=O)NCCCCC2NC(=O)C(CC(N)=O)NC(=O)C(CC(=O)O)NC(=O)C(Cc3cnc[nH]3)NC(=O)C(Cc3ccccc3)NC(=O)C(C(C)CC)NC(=O)C(CCCN)NC2=O)C(C)CC)CS1` (configuration not stated) belongs 0%.

Take `O=c1c(-c2ccc(F)c(F)c2)nc2cncnc2n1-c1ccccc1`: the “activity, negative = inhibition” value was -7.65%.

`Cc1ccc(C)c2c1cc(C)c1nnc(SCC(=O)Nc3cccc(C(=O)O)c3)n12`: the Potency is 6.31 µM (active). `COc1cc(OC)c(-n2cc(-c3ccc(Cl)cc3)[nH]c2=O)cc1Cl`: the “activity, negative = inhibition” value is 1.38%. As to `C[C@]12CCC3[C@@H](CCC4=CC(=O)CC[C@@]43C)C1CCC2OC(=O)CCc1ccccc1` (some centres not stated), the “activity, negative = inhibition” value was -5.47% [at 157 µM]. Consider `Cc1ccc(-c2ncc(Cl)cc2-c2ccc(S(C)(=O)=O)cc2)cn1`, for which the “activity, negative = inhibition” value is -10.3%. The same measure, in the same setting: to `COc1ccc(-n2c(C)csc2=S)cc1` belongs -1.59%; to `O=C(c1cc(C(F)(F)F)cc(C(F)(F)F)c1)N1CCC2(CCCN(Cc3ccncc3)C2)CC1`, 5.95%; to `COc1ccc(-n2c(=O)c(-c3cn(C)c4ccccc34)nc3cnc(OC)nc32)cc1`, 6.7%. Turning to `CN1CCCC(=C(c2cccs2)c2cccs2)C1`, the “activity, negative = inhibition” value was -0.775%. The same measure, in the same setting: to `COC(=O)[C@@H]1CC2=CC(=O)CC[C@]2(C)[C@@]23O[C@@H]2C[C@@]2(C)[C@@H](CC[C@@]24CCC(=O)O4)[C@H]13` belongs -7.61%; to `Cc1cc(-c2csc(N)n2)c(C)n1-c1ccccc1`, -11.5%; to `CC(O)COc1ccccc1` (configuration not stated), 3.14%. For the compound `O=C(c1ccco1)N1CCC2(CC1)CCN(c1ncccn1)CC2`, the “activity, negative = inhibition” value was 5.21%. As to `CCNc1ncc2nc(CCc3ccccc3)c(=O)n(-c3ccc(OC)cc3)c2n1`, the “activity, negative = inhibition” value is -7.09%. Regarding `Cc1c(Cl)cccc1NC(=O)N1CCN(C(=O)c2nsc3ccccc23)CC1`, the “activity, negative = inhibition” value is 10.2% [at 15.4 µM]. As for `Cc1ccc(Cc2c(-c3ccco3)nc3ccc(Cl)cn23)cc1`, the Potency is 22.4 µM (active). `COc1ccc(-n2c(-c3ccc(Cl)cc3)n[nH]c2=S)c(OC)c1`: the Potency was 5.62 µM (active). As to `CC(=O)N1CCC2(CCCN(Cc3ccc(C#N)cc3)C2)CC1`, the “activity, negative = inhibition” value is 4.17%. Same read-out and setting: with `Cc1nnc(SCC(=O)NNC(=O)c2ccc(Cl)cc2)n1CC1CCCO1` (configuration not stated) the figure was -19.4%. In the case of `CCOC(=O)C1CCCN(S(=O)(=O)c2cc(-c3cc(C)no3)ccc2OC)C1` (configuration not stated), the “activity, negative = inhibition” value is 2.51%. On the same count and under the same terms, with `CCNc1ncc2ncc(=O)n(CCc3ccccc3)c2n1` the figure was 0%; with `Oc1ccc(Cl)c2c1CCC2`, -1.73%; with `CCOc1ccc(NS(=O)(=O)c2ccc(N)cc2)nn1`, -5.06%. On the same count and under the same terms, with `O=C(N/N=C/c1ccc([N+](=O)[O-])o1)c1cc([N+](=O)[O-])cc([N+](=O)[O-])c1O` the figure was -7.27%; with `CCOc1ccc(N(Cc2ccccc2)C(=O)c2nc(S(C)(=O)=O)ncc2Cl)cc1`, -5.03%; with `CCCCCCCCCCCCCCCCO`, -2.03%.

As for `CC(=O)N1CCC2(CC1)CCN(c1ccncc1)CC2`, the “activity, negative = inhibition” value is -7.23%. Take `CC(=O)OCC(=O)[C@@]1(O)CC[C@@H]2[C@H]3CCC4=CC(=O)C=C[C@]4(C)[C@]3(F)[C@@H](O)C[C@@]21C`: the “activity, negative = inhibition” value was 1.21% [at 33.2 µM]. Still for that read-out and setting: with `O=C(c1csnn1)N1CCC[C@@]2(CCN(c3cccc(-c4ccccc4)c3)C2)C1` the figure was 0.943%; with `O=C(c1cnccn1)N1CCC2(CCN(Cc3cc(C(F)(F)F)cc(C(F)(F)F)c3)CC2)CC1`, 0%; with `O=C(Nc1cccc(F)c1)N1CC[C@@]2(CCCN(C(=O)Oc3ccccc3)C2)C1`, -0.503%.
